The structures appear in SMILES notation. Compounds without any hit were thinned out: in the full panel of roughly 83,000, 20% have a hit.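 Plates (96-well) were seeded with cells, treated with compound at one concentration, and incubated for 48 hours before percent growth was determined.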 Values without a mark were called inactive. Active and inactive are the calls of the source. Rule for the calls: active = growth percent below 10; inactive = the rest.

Test systems include SK-MEL-2 melanoma; EKVX NSCLC; SN12C renal; UO-31 renal; TK-10 renal; ACHN renal; CAKI-1 renal; A498 renal; CCRF-CEM leukemia; MOLT-4 leukemia; SR leukemia; RPMI-8226 leukemia; OVCAR-8 ovarian; OVCAR-5 ovarian; OVCAR-4 ovarian; SK-OV-3 ovarian; IGROV1 ovarian; OVCAR-3 ovarian; HS 578T breast; NCI/ADR-RES ovarian.
Common to all, as to assay: NCI-60 one-dose screen, 48 h (100 = growth as untreated, 0 = no growth, -100 = all killed)
Conditions in all cases: 10 µM unless noted

`NC(=S)c1csc(CCNC(=O)c2ccccc2)n1`: the growth was 115% with SK-MEL-2 melanoma; 115% with EKVX NSCLC; 91.8% in the assay on SN12C renal; 91% in the assay with UO-31 renal; 107% in the assay on TK-10 renal; 105% in the assay with ACHN renal. Also, the growth is 91.3% in the assay with CAKI-1 renal; 89.6% with A498 renal; 90.3% with CCRF-CEM leukemia; 102% in the assay on MOLT-4 leukemia; 107% in the assay on SR leukemia; 102% with RPMI-8226 leukemia. Moreover, the growth is 106% with OVCAR-8 ovarian; 117% in the assay with OVCAR-5 ovarian; 91.2% in the assay with OVCAR-4 ovarian; 101% in the assay with SK-OV-3 ovarian; 112% with IGROV1 ovarian; 113% with OVCAR-3 ovarian. The growth with HS 578T breast was 102%; in the assay with NCI/ADR-RES ovarian it was 110%.
In the case of `COc1ccc(-c2c(N)n[nH]c2-c2ccccc2O)cc1OC`, the growth is 88.2% in the assay with SK-MEL-2 melanoma; 92.4% with EKVX NSCLC; 104% in the assay with SN12C renal; 62.6% in the assay on UO-31 renal; 98.5% in the assay with TK-10 renal; 102% in the assay with ACHN renal. In addition, the growth in the assay on CAKI-1 renal is 21.6%; in the assay with A498 renal, 118%; with CCRF-CEM leukemia it was 81.8%; in the assay with MOLT-4 leukemia, 97%; in the assay with SR leukemia, 53.9%; in the assay on RPMI-8226 leukemia, 52.8%. Besides, the growth with OVCAR-8 ovarian was 68.3%; in the assay with OVCAR-5 ovarian, 92.2%; with OVCAR-4 ovarian it was 94.7%; in the assay with SK-OV-3 ovarian it was 84.1%; in the assay with IGROV1 ovarian, 94.6%; with OVCAR-3 ovarian, 108%. In addition, the growth was 91.7% with HS 578T breast and 98.2% in the assay with NCI/ADR-RES ovarian.
As for `CSc1ncc(C)c(Nc2ccc(Cl)cc2)n1`, the growth was 103% in the assay with SK-MEL-2 melanoma; 77.4% with EKVX NSCLC; 102% in the assay with SN12C renal; 76.4% in the assay on UO-31 renal; 95.6% in the assay on TK-10 renal; 103% in the assay with ACHN renal. Besides, the growth in the assay on CAKI-1 renal is 91%; in the assay on A498 renal, 88.5%; in the assay with CCRF-CEM leukemia, 96.5%; with MOLT-4 leukemia, 82.5%; in the assay with SR leukemia, 89.9%; with RPMI-8226 leukemia it was 102%. For the same compound, the growth in the assay with OVCAR-8 ovarian was 104%; in the assay on OVCAR-5 ovarian, 112%; with OVCAR-4 ovarian, 99.8%; in the assay on SK-OV-3 ovarian, 126%; with IGROV1 ovarian it was 85.8%; with OVCAR-3 ovarian, 111%. For the same compound, the growth with HS 578T breast was 94.9%; in the assay on NCI/ADR-RES ovarian it was 98.1%.
Turning to `CC(=O)OCCc1ccccc1`, the growth in the assay on SK-MEL-2 melanoma is 99.6%; with EKVX NSCLC it was 96.2%; with SN12C renal, 95%; in the assay with UO-31 renal, 97.8%; in the assay on TK-10 renal, 106%; in the assay on ACHN renal, 100%. Besides, the growth in the assay on CAKI-1 renal was 77.1%; with A498 renal it was 95.5%; with CCRF-CEM leukemia it was 105%; in the assay with MOLT-4 leukemia, 91.9%; in the assay on SR leukemia it was 85.3%; in the assay on RPMI-8226 leukemia it was 93.5%. The growth is 98.7% in the assay on OVCAR-8 ovarian; 91.2% in the assay on OVCAR-5 ovarian; 106% in the assay with OVCAR-4 ovarian; 102% in the assay on SK-OV-3 ovarian; 101% in the assay with IGROV1 ovarian; 137% in the assay on OVCAR-3 ovarian. In addition, the figures for the growth in the assay with HS 578T breast and with NCI/ADR-RES ovarian were 104% and 86.3%, respectively.
For `CC1(C)N=C(N)N=C(N)N1c1cccc(CN)c1`, the growth in the assay on SK-MEL-2 melanoma is 99.8%; in the assay on EKVX NSCLC, 83.9%; in the assay with SN12C renal it was 91.3%; in the assay with UO-31 renal, 66.8%; with TK-10 renal it was 101%; with ACHN renal, 100%. Also, the growth in the assay on CAKI-1 renal was 89.2%; in the assay with A498 renal it was 98%; in the assay on CCRF-CEM leukemia, 96.5%; with MOLT-4 leukemia it was 95.1%; in the assay on SR leukemia, 105%; in the assay with RPMI-8226 leukemia it was 99.9%. The growth is 93.3% in the assay on OVCAR-8 ovarian; 89.2% in the assay on OVCAR-5 ovarian; 93.8% in the assay on OVCAR-4 ovarian; 101% with SK-OV-3 ovarian; 88.8% in the assay on IGROV1 ovarian; 94.9% in the assay on OVCAR-3 ovarian. The results for the growth in the assay on HS 578T breast and with NCI/ADR-RES ovarian were 95.6% and 96.4%, respectively.
For the compound `O=C(CCCCCCCn1cc(-c2cccnc2)nn1)Nc1ccccc1-c1ccccc1`, the growth with SK-MEL-2 melanoma is 87.9%; in the assay with EKVX NSCLC it was 64.9%; with SN12C renal, 25.8%; in the assay on UO-31 renal, 62%; in the assay with TK-10 renal it was 84%; with ACHN renal, 54.8%. In addition, the growth is 17% with CAKI-1 renal; 83.3% in the assay on A498 renal; 59.9% in the assay with CCRF-CEM leukemia; 47.4% in the assay on MOLT-4 leukemia; 49.2% in the assay with SR leukemia; 30.5% in the assay on RPMI-8226 leukemia. For the same compound, the growth in the assay with OVCAR-8 ovarian is 20%; in the assay on OVCAR-5 ovarian, 62.6%; with OVCAR-4 ovarian it was 41.7%; with SK-OV-3 ovarian it was 61.7%; in the assay on IGROV1 ovarian, 28.3%; with OVCAR-3 ovarian, 48.8%. For the same compound, the values for the growth with HS 578T breast and in the assay on NCI/ADR-RES ovarian were 66.4% and 24.1%, respectively.
As for `Cc1ccc(-n2nnc(C3=NCCc4c3[nH]c3ccc(Cl)cc43)c2C)cc1`, the growth in the assay on SK-MEL-2 melanoma was 62.6%; in the assay with EKVX NSCLC, 70.8%; in the assay on SN12C renal it was 81.6%; in the assay on UO-31 renal it was 57.8%; with TK-10 renal, 78.9%; with ACHN renal it was 57.2%. The growth in the assay on CAKI-1 renal is 56.1%; with A498 renal, 66.5%; with CCRF-CEM leukemia, 27.8%; with MOLT-4 leukemia, 49.6%; in the assay with SR leukemia, 52.8%; with RPMI-8226 leukemia, 58.6%. Further, the growth in the assay with OVCAR-8 ovarian was 66.8%; in the assay with OVCAR-5 ovarian, 80.2%; in the assay on OVCAR-4 ovarian, 76.8%; with SK-OV-3 ovarian it was 87%; in the assay on IGROV1 ovarian, 90.5%; in the assay on OVCAR-3 ovarian, 83.5%. In addition, the growth in the assay with HS 578T breast is 87.8%; in the assay on NCI/ADR-RES ovarian, 76.3%.
`COc1ccc(CN2C(=O)/C(=C\c3cc(OC)c(OC)c(OC)c3)c3ccccc32)cc1`: the growth is -41% (active) with SK-MEL-2 melanoma; 5.9% (active) in the assay with EKVX NSCLC; 12.8% in the assay on SN12C renal; 5.84% (active) in the assay on UO-31 renal; 25.2% in the assay on TK-10 renal; -59.5% (active) in the assay on ACHN renal. Further, the growth in the assay on CAKI-1 renal is -53.9% (active); in the assay with A498 renal, 52.7%; in the assay on CCRF-CEM leukemia, 5.62% (active); with MOLT-4 leukemia, 1.82% (active); in the assay with SR leukemia, -21.6% (active); with RPMI-8226 leukemia, -31.1% (active). The growth in the assay on OVCAR-8 ovarian was -7.07% (active); in the assay on OVCAR-5 ovarian, 31%; with OVCAR-4 ovarian, 23.3%; in the assay on SK-OV-3 ovarian, 34%; with IGROV1 ovarian it was -22.7% (active); in the assay on OVCAR-3 ovarian it was -63.2% (active). Also, the growth in the assay with HS 578T breast was 47.7%; with NCI/ADR-RES ovarian, 2.38% (active).

For the origin of these results see PubChem BioAssay (NCI).
